# Measurements from PubChem BioAssay.
# Values joined by “and” are separate entries in the source; they are usually repeats but may differ in a detail not shown here. Identical values can stand only once. Results filed as inconclusive are left out. Active and inactive are the calls of the source.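 The calls were made as follows, unless noted: active = normalized viability below 100% at a tested concentration; inactive = the rest.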
# Tests used:
# [1] = viability loss in pontine glioma line – cell-based, SU-DIPG-XXV, MIPE5.0, CellTiter-Glo, qHTS, dose response (AID 1347065; cut-off not given, nearly all actives have AC50 up to about 26 µM;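 also: cells exposed to compound for 48 hours before ATP readout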); details: CellTiter-Glo ATP luminescence
# [2] = JHH-DIPG-1 glioma cell viability, MIPE5.0 library, CellTiter-Glo luminescence, qHTS (AID 1347067; cut-off not given, nearly all actives have AC50 up to about 26 µM;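 also: cells exposed to compound for 48 hours before readout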); details: JHH-DIPG-1 glioma viability, CellTiter-Glo ATP luminescence
# [3] = SU-DIPG-XXV glioma cell viability, MIPE5.0 library, qHTS (AID 1347068; cut-off not given, nearly all actives have IC50 up to about 30 µM)
# [4] = sensitizers of A549 cells to miR-34 induction, primary screen, imaging, A549 dox-inducible miR-34, nuclei and caspase counts (AID 1347080;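 active = compounds whose cell count with miR-34 switched on is under 0.7 times the count with it off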); details: A549 miR-34 inducible, Hoechst nuclei count, 48 h
# [5] = inhibitors of Cryptococcus chitosan production, flow cytometry, Cibacron Brilliant Red staining (AID 1347148; call rule not given here;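 also: compound exposure lasted three days at 37 degrees C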); details: Cryptococcus neoformans chitosan, stronger effect = lower value; at 10 µM unless noted
# [6] = modifiers of HSF1 nuclear foci, imaging, Selleck Cancer Library (AID 1347162; in the data active = plate-normalised HSF1 focus index below about 0.46); details: human cells, at 10 µM; SSMD: measured here: HSF1 foci SSMD mean; cell count: measured here: cell number; plate-normalised HSF1 focus index: stronger effect = lower value
# [7] = phospholipid biosynthesis inhibitors in animal cells, primary screen, cell-based, LOPAC library, screen 4 (AID 1347384; call rule not given here); details: phospholipid biosynthesis inhibition screen, at 10 µM
# [8] = survival rescue of mitochondrial mutant cells in low glucose, primary screen, MELAS cybrids, Rieske KO mouse fibroblasts, CellTiter-Glo (AID 1508586;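 active = mean z-score across replicates of 1.96 or higher in either the MELAS or the Rieske mutant cell line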;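 also: z relative to plate mean and SD of compound and empty wells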)
# [9] = ovarian cancer cell viability with rucaparib, profiling panel, oncology-focused library, rucaparib conditional (AID 1508598); details: patient-derived ovarian cancer cells, CellTiter-Glo viability, 144 h, stronger effect = lower value
# [10] = viability rescue of complex I mutant cybrids, primary screen, cell-based, galactose medium, ATP luminescence (AID 1645843;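 active = z-score of at least 1.8 in each of two replicates, scored against plate mean and spread of sample wells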;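 also: positive z means more ATP and so rescue of galactose-driven cybrid death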); details: complex I mutant cybrid cells, 72 h, stronger effect = higher value
# [11] = SU-DIPG-VI glioma cell viability, MIPE4.0 library, CellTiter-Glo luminescence, qHTS (AID 1347066; cut-off not given, nearly all actives have AC50 up to about 30 µM;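 also: cells exposed to compound for 48 hours before readout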); details: CellTiter-Glo ATP luminescence
# [12] = biological target: NAD(+) hydrolase SARM1 (Homo sapiens) (UniProt Q6SZW1); assay: SARM1 TIR NADase inhibitors, cell lysate, NAD-Glo luminescence (AID 1508614;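 active = compound whose remaining NAD level is above about 45 nM, limit read from the data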;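 also: higher remaining NAD means stronger inhibition of SARM1 NADase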); details: SAM-TIR HEK293T lysate NADase, at 1 µM, stronger effect = higher value
# Sequence of NAD(+) hydrolase SARM1 (Homo sapiens) (Q6SZW1 whole entry, looked up, the tested form may be a part): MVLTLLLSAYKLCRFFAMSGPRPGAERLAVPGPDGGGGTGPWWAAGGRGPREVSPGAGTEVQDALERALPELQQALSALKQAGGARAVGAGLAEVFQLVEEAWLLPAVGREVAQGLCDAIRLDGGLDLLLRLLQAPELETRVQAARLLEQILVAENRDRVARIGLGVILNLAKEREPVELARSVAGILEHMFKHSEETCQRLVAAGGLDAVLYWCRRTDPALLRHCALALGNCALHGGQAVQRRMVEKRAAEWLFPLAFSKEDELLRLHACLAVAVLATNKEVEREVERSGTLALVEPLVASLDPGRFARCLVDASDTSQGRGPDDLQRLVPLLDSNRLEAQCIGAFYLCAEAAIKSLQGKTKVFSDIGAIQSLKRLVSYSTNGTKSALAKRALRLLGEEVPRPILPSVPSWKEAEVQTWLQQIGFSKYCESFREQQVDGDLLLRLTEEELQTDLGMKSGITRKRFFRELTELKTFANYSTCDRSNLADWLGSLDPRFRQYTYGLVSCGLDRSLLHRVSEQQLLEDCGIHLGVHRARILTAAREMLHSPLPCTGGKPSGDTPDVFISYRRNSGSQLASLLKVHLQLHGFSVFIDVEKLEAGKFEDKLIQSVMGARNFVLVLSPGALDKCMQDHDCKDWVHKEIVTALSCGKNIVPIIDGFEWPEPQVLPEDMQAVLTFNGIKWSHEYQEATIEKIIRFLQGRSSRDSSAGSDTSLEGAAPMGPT
# [13] = biological target: Mitogen-activated protein kinase 7 (Homo sapiens) (UniProt Q13164); assay: ERK5 transactivation activators in reporter cells, primary screen, cell-based, HTS (AID 1508626;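 active = luciferase signal above three times the same-plate solvent-only control wells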;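 also: luciferase driven by Gal4-ERK5 fusion binding five Gal4 sites before minimal TATA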); details: HeLa Gal4-ERK5 transactivation, 18 h, at 5 µM, stronger effect = higher value
# Sequence of Mitogen-activated protein kinase 7 (Homo sapiens) (Q13164 whole entry, looked up, the tested form may be a part): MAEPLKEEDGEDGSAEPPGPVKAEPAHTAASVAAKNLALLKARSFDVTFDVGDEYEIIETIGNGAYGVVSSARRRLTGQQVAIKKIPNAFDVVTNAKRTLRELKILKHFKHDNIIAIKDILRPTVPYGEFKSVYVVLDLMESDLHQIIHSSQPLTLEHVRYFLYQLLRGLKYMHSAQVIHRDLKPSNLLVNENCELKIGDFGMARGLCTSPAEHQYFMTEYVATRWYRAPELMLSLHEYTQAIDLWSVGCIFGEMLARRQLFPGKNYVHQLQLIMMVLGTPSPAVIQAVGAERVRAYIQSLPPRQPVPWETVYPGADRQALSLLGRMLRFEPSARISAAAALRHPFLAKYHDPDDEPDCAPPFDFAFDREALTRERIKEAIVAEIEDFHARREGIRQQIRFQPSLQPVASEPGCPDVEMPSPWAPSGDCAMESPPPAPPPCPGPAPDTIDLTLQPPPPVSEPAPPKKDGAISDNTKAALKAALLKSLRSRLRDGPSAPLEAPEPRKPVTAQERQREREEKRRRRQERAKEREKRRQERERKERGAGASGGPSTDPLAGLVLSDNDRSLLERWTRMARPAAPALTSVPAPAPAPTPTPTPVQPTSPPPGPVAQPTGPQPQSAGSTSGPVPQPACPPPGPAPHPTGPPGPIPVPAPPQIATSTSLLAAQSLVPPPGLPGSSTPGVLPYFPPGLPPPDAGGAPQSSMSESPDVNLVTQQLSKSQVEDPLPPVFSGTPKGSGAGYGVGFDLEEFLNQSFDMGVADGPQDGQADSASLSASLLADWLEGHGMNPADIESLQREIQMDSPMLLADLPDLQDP
# [14] = LFS_MB_P medulloblastoma growth inhibition, cell-based, chromothripsis tumors, cisplatin or BGB combos (AID 1671449; in the data active = inhibition above about 80%;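 also: cells exposed for 96 hours; 0% = vehicle DMSO and 100% = killing by high DMSO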); details: LFS_MB_P medulloblastoma cells
# [15] = HDN33 neuroblastoma growth inhibition, cell-based, chromothripsis tumors, cisplatin or BGB combos (AID 1671450; in the data active = inhibition above about 80%;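 also: cells exposed to compound for four days; 0% = vehicle DMSO and 100% = cell killing by high DMSO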); details: HDN33 neuroblastoma cells, stronger effect = higher value
# [16] = ICB984 medulloblastoma cell growth inhibition, synergistic combos for chromothripsis tumors, cisplatin or BGB combos (AID 1671451; call rule not given here;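 also: cells exposed for 96 hours before readout; 0% = vehicle DMSO and 100% = killing by high DMSO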); details: ICB984 medulloblastoma cells, drug combinations, stronger effect = higher value
# [17] = LFS_MB_1R medulloblastoma cell growth inhibition, synergistic combos for chromothripsis tumors, cisplatin or BGB combos (AID 1671452; in the data active = inhibition above about 80%;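 also: cells exposed for 96 hours before readout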); details: LFS_MB_1R medulloblastoma cells, stronger effect = higher value
# [18] = HTB85 osteosarcoma cell growth inhibition, synergistic combos for chromothripsis tumors, BGB or cisplatin IC20 combos (AID 1671453; in the data active = inhibition above about 80%;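 also: cells exposed for 96 hours before readout; 0% = vehicle DMSO and 100% = high DMSO killing control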); details: HTB85 osteosarcoma cells, drug combinations, stronger effect = higher value
# [19] = CRL2098 osteosarcoma cell growth inhibition, synergistic combos for chromothripsis tumors, BGB or cisplatin IC20 combos (AID 1671454; in the data active = inhibition above about 80%;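 also: cells exposed for 96 h before readout; 0% = vehicle DMSO and 100% = killing by high DMSO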); details: CRL2098 osteosarcoma cells, drug combinations, stronger effect = higher value
# [20] = HD-MB03 medulloblastoma cell growth inhibition, synergistic combos for chromothripsis tumors, BGB or cisplatin IC20 combos (AID 1671455; in the data active = inhibition above about 83%;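 also: 0% = vehicle DMSO and 100% = high DMSO as cytotoxic control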); details: HD-MB03 medulloblastoma cells, stronger effect = higher value
# [21] = measured here: combination with BGB IC40, at 0.05 µM
compound,measurement,setting,value
CN(Cc1cnc2nc(N)nc(N)c2n1)c1ccc(C(=O)N[C@@H](CCC(=O)O)C(=O)O)cc1,AC50,[1],417 nM (active)
same,outcome,[2],inactive
same,outcome,[3],inactive
same,fold change,"[4]; stronger effect = lower value, cell number ratio, induced over uninduced",1.49 (inactive) and 1.21 (inactive) and 1.07 (inactive)
same,fold change,[4]; measured here: relative caspase fold change +Dox/-Dox,1.22 and 0.656 and 1.41
same,cell count,"[4]; measured here: total cells with miR-34 induction, stronger effect = lower value",2980 and 3110 and 5280
same,cell count,[4]; measured here: total cells without miR-34 induction,2000 and 2580 and 4920
same,fold fluorescence,[5],3.97 [at 117.8 µM] (inactive)
same,SSMD,[6],2.25
same,cell count,[6],7580
same,plate-normalised HSF1 focus index,[6],1.08 (inactive)
same,outcome,[7],inactive
same,z-score,"[8]; MELAS cybrid survival, CellTiter-Glo 48 h, stronger effect = higher value",1.68 (inactive)
same,z-score,"[8]; Rieske KO mouse fibroblast survival, CellTiter-Glo 72 h",-0.369
same,viability,"[9]; at 0.000305 µM, OCI-C5x cells, with rucaparib 10 µM, 100% = cells with rucaparib alone",110% (inactive)
same,viability,"[9]; at 0.000305 µM, OCI-C5x cells, without rucaparib",111% (inactive)
same,viability,"[9]; at 0.000305 µM, OCI-P5x cells, with rucaparib 20 µM, 100% = cells with rucaparib alone",113% (inactive)
same,viability,"[9]; at 0.000305 µM, OCI-P5x cells, without rucaparib",112% (inactive)
same,viability,"[9]; at 0.00122 µM, OCI-C5x cells, with rucaparib 10 µM, 100% = cells with rucaparib alone",104% (inactive)
same,viability,"[9]; at 0.00122 µM, OCI-C5x cells, without rucaparib",91.8% (active)
same,viability,"[9]; at 0.00122 µM, OCI-P5x cells, with rucaparib 20 µM, 100% = cells with rucaparib alone",111% (inactive)
same,viability,"[9]; at 0.00122 µM, OCI-P5x cells, without rucaparib",109% (inactive)
same,viability,"[9]; at 0.00488 µM, OCI-C5x cells, with rucaparib 10 µM, 100% = cells with rucaparib alone",113% (inactive)
same,viability,"[9]; at 0.00488 µM, OCI-C5x cells, without rucaparib",106% (inactive)
same,viability,"[9]; at 0.00488 µM, OCI-P5x cells, with rucaparib 20 µM, 100% = cells with rucaparib alone",111% (inactive)
same,viability,"[9]; at 0.00488 µM, OCI-P5x cells, without rucaparib",111% (inactive)
same,viability,"[9]; at 0.0195 µM, OCI-C5x cells, with rucaparib 10 µM, 100% = cells with rucaparib alone",105% (inactive)
same,viability,"[9]; at 0.0195 µM, OCI-C5x cells, without rucaparib",103% (inactive)
same,viability,"[9]; at 0.0195 µM, OCI-P5x cells, with rucaparib 20 µM, 100% = cells with rucaparib alone",103% (inactive)
same,viability,"[9]; at 0.0195 µM, OCI-P5x cells, without rucaparib",105% (inactive)
same,viability,"[9]; at 0.0781 µM, OCI-C5x cells, with rucaparib 10 µM, 100% = cells with rucaparib alone",59.6% (active)
same,viability,"[9]; at 0.0781 µM, OCI-C5x cells, without rucaparib",35.7% (active)
same,viability,"[9]; at 0.0781 µM, OCI-P5x cells, with rucaparib 20 µM, 100% = cells with rucaparib alone",110% (inactive)
same,viability,"[9]; at 0.0781 µM, OCI-P5x cells, without rucaparib",98.3% (active)
same,viability,"[9]; at 0.313 µM, OCI-C5x cells, with rucaparib 10 µM, 100% = cells with rucaparib alone",18.2% (active)
same,viability,"[9]; at 0.313 µM, OCI-C5x cells, without rucaparib",17.2% (active)
same,viability,"[9]; at 0.313 µM, OCI-P5x cells, with rucaparib 20 µM, 100% = cells with rucaparib alone",104% (inactive)
same,viability,"[9]; at 0.313 µM, OCI-P5x cells, without rucaparib",93.3% (active)
same,viability,"[9]; at 1.25 µM, OCI-C5x cells, with rucaparib 10 µM, 100% = cells with rucaparib alone",17.8% (active)
same,viability,"[9]; at 1.25 µM, OCI-C5x cells, without rucaparib",16.5% (active)
same,viability,"[9]; at 1.25 µM, OCI-P5x cells, with rucaparib 20 µM, 100% = cells with rucaparib alone",101% (inactive)
same,viability,"[9]; at 1.25 µM, OCI-P5x cells, without rucaparib",90.7% (active)
same,viability,"[9]; at 5 µM, OCI-C5x cells, with rucaparib 10 µM, 100% = cells with rucaparib alone",27.2% (active)
same,viability,"[9]; at 5 µM, OCI-C5x cells, without rucaparib",26% (active)
same,viability,"[9]; at 5 µM, OCI-P5x cells, with rucaparib 20 µM, 100% = cells with rucaparib alone",94% (active)
same,viability,"[9]; at 5 µM, OCI-P5x cells, without rucaparib",87.3% (active)
same,z-score,[10],-1.06 (inactive) and -0.71 (inactive)
Cc1ccsc1C(=CCCN1CCC[C@@H](C(=O)O)C1)c1sccc1C,outcome,[1],inactive
same,outcome,[2],inactive
same,outcome,[3],inactive
O=c1oc2c(O)c(O)cc3c(=O)oc4c(O)c(O)cc1c4c23,outcome,[1],inactive
same,outcome,[11],inactive
same,outcome,[2],inactive
same,outcome,[3],inactive
same,remaining NAD,[12],10 nM (inactive)
same,luciferase signal,[13],60 AU (inactive)
same,inhibition,"[14]; at 0.5 µM, stronger effect = higher value",-26.4% (inactive)
same,inhibition,"[14]; measured here: combination with BGB IC20, at 0.005 µM",13.8%
same,inhibition,"[14]; measured here: combination with BGB IC40, at 0.005 µM",-25.9%
same,inhibition,[14]; [21],-14%
same,inhibition,"[14]; measured here: combination with cisplatin, at 0.5 µM, stronger effect = higher value",-13.4%
same,inhibition,"[14]; measured here: combination with cisplatin, at 5 µM, stronger effect = higher value",-36.9%
same,inhibition,"[15]; BGB combo, at 5 µM",-24.4%
same,inhibition,[15]; at 0.5 µM,-5.05% (inactive)
same,inhibition,"[15]; cisplatin combo, at 5 µM",3.04%
same,inhibition,"[15]; measured here: with BGB IC20 combination, at 0.5 µM",-1.3%
same,inhibition,"[15]; measured here: with cisplatin IC20 combination, at 0.5 µM",-3.36%
same,inhibition,"[15]; single agent, at 5 µM",-3.55%
same,inhibition,"[16]; BGB IC20 combo, at 0.005 µM",10.1%
same,inhibition,"[16]; BGB IC40 combo, at 0.005 µM",-45.8%
same,inhibition,"[16]; BGB IC40 combo, at 0.05 µM",-40.1%
same,inhibition,[16]; at 0.5 µM,-16.9% (inactive)
same,inhibition,"[16]; cisplatin combo, at 0.05 µM",-45.7%
same,inhibition,"[16]; cisplatin combo, at 0.5 µM",-24.8%
same,inhibition,"[16]; cisplatin combo, at 5 µM",-34.2%
same,inhibition,"[16]; measured here: 5 uM single agent, at 5 µM",-15.6%
same,inhibition,[17]; at 0.5 µM,-12.6% (inactive)
same,inhibition,[17]; [21],-1.97%
same,inhibition,"[17]; measured here: combination with cisplatin, at 0.5 µM",-11.4%
same,inhibition,"[17]; measured here: combination with cisplatin, at 5 µM",-1.35%
same,inhibition,[18]; at 0.5 µM,-9.37% (inactive)
same,inhibition,"[18]; measured here: with BGB IC20, at 0.5 µM",-9.05%
same,inhibition,"[18]; measured here: with BGB IC20, at 5 µM",-11.1%
same,inhibition,"[18]; measured here: with cisplatin IC20, at 0.5 µM",-24.3%
same,inhibition,"[18]; measured here: with cisplatin IC20, at 5 µM",-7.84%
same,inhibition,"[18]; single agent, at 5 µM",28.9%
same,inhibition,[19]; at 0.5 µM,-20.7% (inactive)
same,inhibition,"[19]; measured here: combination with BGB at IC20, at 0.5 µM",-5.49%
same,inhibition,"[19]; measured here: combination with cisplatin at IC20, at 0.5 µM",-39.6%
same,inhibition,[20]; at 0.5 µM,11.2% (inactive)
same,inhibition,"[20]; measured here: combo with BGB at IC20, at 0.5 µM",-0.451%
same,inhibition,"[20]; measured here: combo with cisplatin at IC20, at 0.5 µM",-7.75%
